An excerpt weighted towards active compounds, which were near 5.4% of everything screened.
FMDV antiviral: blocks foot and mouth disease virus | Potency, µM (titrated, usually from 57.9 µM), for the others: top-dose activity change, negative = inhibition, hits mostly inhibitors | 410,000 tested, 1.2% active | FMDV antiviral cell-based qHTS | AID 1159524; calls by dose curve; tested in HEK293T cells; further: read-out not given here; nearly all actives have a fitted effect of over 45% in size
Marburg entry inh: inhibitors of Marburg virus binding or cell entry; Marburg virus pseudotyped entry inhibition, cell reporter; Potency, µM (series often up to 37.8 µM), inactives show top-dose activity change, negative = inhibition, hits mostly inhibitors; 300,000 tested, 1.8% active; AID 540276; calls by dose curve; tested in HEK293 cells
Sm TGR block: inhibitors of Schistosoma mansoni thioredoxin glutathione reductase. purified TGR, DTNB reduction, TNB absorbance 405 nm. Potency, µM (highest dose often 114 µM), for the others: at the top dose activity change, negative = inhibition, most hits filed as inhibitors. 360,000 tested, 3% active; active means well fitted inhibition curve with a large enough effect; inconclusive means small, poorly fitted or top-dose-only effect; inactive means no such curve, though single readings can be large or run the other way; further: nearly all actives have a fitted effect of over 60% in size
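TGR 20 nM + NADPH 100 uM (dispensed conc.), cpd preinc 15 min RT; start with NADPH (500 uM addition) then DTNB (15 mM addition). Kinetic TNB absorbance, 405 nm filter. Four-parameter Hill fit across titration.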
Vaccinia mCherry: inhibitors of vaccinia virus infection (mCherry reporter signal); 310,000 tested, 0.63% active; Vaccinia virus mCherry reporter infection, fluorescence; AID 720579; Potency, µM (series often up to 36.5 µM), for the others: at the highest dose activity change, negative = inhibition, actives largely listed as inhibitors; calls by dose curve; tested in A549 cells; further: nearly all actives have a fitted effect of over 35% in size
Vaccinia Venus: inhibitors of vaccinia virus (Venus reporter); Vaccinia virus Venus reporter expression, fluorescence; Potency, µM (top dose mostly 36.5 µM), inactives show top-dose activity change, negative = inhibition, hits mostly inhibitors; 330,000 tested, 0.46% active; AID 720580; calls by dose curve; tested in A549 cells; further: nearly all actives have a fitted effect of over 30% in size
LASV entry inh: blocks Lassa virus binding to or entry into cells. 300,000 tested, 1.2% active. Potency, µM (series often up to 37.9 µM), inactives show at the top dose activity change, negative = inhibition, most hits filed as inhibitors. Lassa virus pseudotype entry inhibition, cell reporter; calls by dose curve; tested in HEK293 cells; further: nearly all actives have a fitted effect of over 50% in size
* = called active by the depositor; i = inactive; ? = inconclusive; . = no result given; ! = repeats disagree; [ ] = another dose, or the depositor's remark. On the % scale 0 is the no-effect control and ±100 the full control effect; potency means the concentration at half of the fitted maximal effect.

SMILES | FMDV antiviral | Marburg entry inh | Sm TGR block | Vaccinia mCherry | Vaccinia Venus | LASV entry inh
CCOc1ccccc1C1C(C(N)=O)=C(C)Nc2nc(-c3cccc(C)c3)nn21 (stereo unspecified) | -7.5% | -7.9% | 39.8µM* | -6.1% | -13.8% | -2.6%
Cc1cccc(NS(=O)(=O)c2ccc3c(c2)CCN3C(=O)C2CCC2)c1 | -23.4% | ? | 4.6% | -22.6% | -25.3% | ?
COc1ccc(OC)c(-c2cc(Cl)c3c(c2)CC(CNC(=O)[C@@H]2CCCN2C(C)=O)O3)c1 (stereo partly specified) | -2.7% | . | . | -4.3% | 7.1% | .
Cc1sc2ncnc(NCc3ccco3)c2c1C | ? | -26.6% | -35.0% | i | -17.0% | -11.1%
Cc1nc2ccccc2c2oc(C(=O)NCC3COc4ccccc4O3)cc12 (stereo unspecified) | ? | ? | -10.8% | ? | -15.6% | 20.6µM*
COc1cccc(CCNC(=O)c2cnc3sc(N4CCCCCC4)nn3c2=O)c1 | ? | -9.8%[46.1 µM] | 6.8% | -24.1% | -20.5% | .
CCN(CC)c1ccc(C(=C2C=CC(=[N+](CC)CC)C=C2)c2ccc(N(CC)CC)cc2)cc1 | 8.91µM* | . | . | . | . | .
COc1cccc(-c2cc(C(=O)N3CCOCC3)no2)c1 | -0.9% | 10µM* | -0.8% | -2.8% | -1.8% | -21.0%[46.1 µM]
Cc1nc2cnc(N3CCNCC3)nc2n(-c2ccccc2)c1=O | 0.0% | . | . | . | . | .
CN(CCO)c1cc(N2CCCCC2)c2nonc2c1[N+](=O)[O-] | 19.2% | -13.3%[46.1 µM] | 17.8µM* | -10.4% | -23.3% | -7.7%[46.1 µM]
O=C(N/N=C/c1cc([N+](=O)[O-])ccc1O)c1cccc(N2CCCC2=O)c1 | 11.5% | ? | 1.9% | 6.31µM* | -1.8% | ?
O=C(O)c1ccccc1C(=O)N1CC=C(c2ccccc2)CC1 | -21.9% | 11.1% | 35.5µM* | . | -19.0% | 0.3%
CCN(CC)CCN1C(=O)/C(=C\c2ccc(Cl)c([N+](=O)[O-])c2)SC1=Nc1ccc(OC)cc1 | 25.1µM* | ? | 7.5% | ? | -23.3% | ?
COC(=O)CC1(c2cccc3ccccc23)C(=O)c2ccccc2C1=O | -12.0% | ? | 5.4% | . | 2.82µM* | ?
C=C(C)COc1ccc(-c2[nH]ncc2-c2ccc(Br)cc2)c(O)c1 | -18.1% | 3.26µM* | 0.0% | ? | ? | ?
Fc1ccc(Cn2cccc2C2=NC(c3ccccc3)CO2)cc1 (stereo unspecified) | 18.4% | 26.4% | 14.2% | -2.5% | 0.0% | 13.2%
Cc1ccc(S(=O)(=O)N[C@@H](CCCCN)C(=O)CCl)cc1 | -20.7% | 12.6µM*! | . | -14.7% | 1.8% | -33.5%
CC(=O)Nc1ccccc1-c1nc(CNC(=O)c2cc(C)ccc2C)c(C)o1 | -7.9% | . | . | -5.0% | 12.0% | .
CC(C)C[C@@H]1COc2cccc(N3CCCCC3)c2S(=O)(=O)N1 | . | . | . | . | . | 15.0%[46.1 µM]
CSC1=C(C#N)[C@H](c2ccc(C)s2)CC(=O)N1 | . | -0.4% | . | . | . | .
CCN1C(=NCc2ccc(OC)cc2)NC(c2ccccc2)C(C(=O)OC)=C1C (stereo unspecified) | . | -22.1%[14.2 µM] | . | . | . | .
Cc1ccc(Cc2c(-c3ccco3)nc3c4ccccc4ccn23)cc1 | 3.1% | . | . | 1.2% | 1.7% | .
N#CC(C#N)=C(Nc1ccc(F)cc1)SCc1cccc(F)c1 | ? | 7.08µM* | -0.5% | ? | ? | 12.6µM*
C=CCOC(=O)C1=C(C)OC(N)=C(C#N)C1c1ccc(OC)c(CSc2ccccn2)c1 (stereo unspecified) | 5.9% | 1.6% | -13.0% | i | -3.7% | .
Cc1cc(C)c2c(NC(=O)c3ccccc3Cl)c(C(=O)NCc3ccc(Cl)cc3)sc2n1 | -25.5% | ? | -5.4% | -8.8% | ? | ?
SMILES | FMDV antiviral | Marburg entry inh | Sm TGR block | Vaccinia mCherry | Vaccinia Venus | LASV entry inh
O=C(NCc1ccco1)[C@@H]1CCCN1C(=O)c1cccs1 | 3.7% | -3.6%[46.1 µM] | 39.8µM* | -1.5% | 2.2% | -1.7%
CCOC(=O)c1ccc(N2Cc3ccccc3C2=NC(=O)c2ccncc2)cc1 | 56.7% | . | -5.2% | . | . | .
NC(=O)Cc1ccccc1Oc1nccc(-c2c(-c3ccc(F)cc3)ncn2C2CCNCC2)n1 | . | . | . | . | . | -15.5%
CCOc1cc(C2C3=C(CCCC3=O)N(CC(=O)O)C3=C2C(=O)CCC3)ccc1OC | -3.9% | . | 89.1µM* | . | . | .
COc1ccc(NC(=O)C2CCCN(S(=O)(=O)c3ccc(C)cc3)C2)cc1OC (stereo unspecified) | 22.4µM* | ? | -3.6% | . | . | -5.2%
COCCNC(=O)c1c(NC(=O)Cc2coc3cc(C)ccc23)sc2c1CCCC2 | 21.0% | 3.1%[46.1 µM] | -1.7% | -11.5% | -11.9% | -9.1%[46.1 µM]
COc1cccc(/C=N/NC(=O)c2ccc(-c3ccccc3)cc2)c1O | -27.2% | 3.16µM* | 8.0% | 4.47µM* | ? | 5.62µM*
Cc1ccc(S(=O)(=O)N(CC(=O)NCc2ccco2)C2CCCCC2)cc1 | . | -13.0% | 44.7µM* | -2.6% | -7.3% | -19.7%
CC(=O)NC(C)c1nc2ccccc2n1Cc1ccccc1Cl (stereo unspecified) | -11.5% | -1.7%[46.1 µM] | -1.8% | -4.7% | -5.1% | -1.2%[46.1 µM]
C(=NN1CCCCCC1)c1ccc2ccccc2n1 | 100µM* | 2.51µM* | . | -27.6% | -6.8% | ?
COc1cccc(CCNc2ncnc3sc(C(=O)N4CCOCC4)c(C)c23)c1 | -7.5% | . | . | i | -15.1% | .
C=CCn1c(SCc2ccc3c(c2)OCO3)nc2scc(-c3ccco3)c2c1=O | ? | 5.5% | ? | . | . | 5.5%
CCN(CC)C(=O)c1sc2nc(-c3cccs3)cc(-c3cccs3)c2c1N | -11.8% | -1.7% | 89.1µM* | . | . | .
C=C1C(=O)OC2C1CCC(C)=C1C(=O)C3OC3(C)C12 (stereo unspecified) | 28.2µM* | . | . | 11.2µM* | ? | .
COc1ccc(N2C(=O)C3C4C=CC(CC4)C3C2=O)c([N+](=O)[O-])c1 (stereo unspecified) | 0.7% | 26.3% | 2.7% | -10.8% | -4.1% | -36.3%[14.3 µM]
CCOc1ccccc1C(=O)N1CC(=O)Nc2ccc(C)cc2C1c1ccccc1 (stereo unspecified) | -5.3% | -1.5%[46.1 µM] | -0.9% | -10.6% | -3.2% | -0.7%[46.1 µM]
CCc1sc(-c2cc3ccc(O)cc3oc2=O)nc1-c1ccc(C)cc1 | . | . | . | 23.9% | -6.1% | .
COc1cc(CNC2CCCC2)cc(Cl)c1OCc1ccccc1Cl | ? | 10.3µM* | -4.4% | . | . | ?
CCOc1nc(C#N)nc(N(c2ccccc2)c2ccccc2)n1 | . | . | . | -15.9% | -7.1% | .
C=CCn1c(SCC(=O)Nc2ccccc2OC)nnc1-c1ccco1 | . | . | 44.7µM* | . | . | .

Screening data: PubChem, National Center for Advancing Translational Sciences (NCATS)
